A number with no mark means an inactive call. Inconclusive results are not listed. Where a call stands in place of a potency, no number is given. Activity calls are given as the source filed them. Unless noted, calls come from the whole dose curve; as a rule, active = well fitted curve in the direction sought with a large enough effect in the repeat runs; inconclusive = weak or mixed curves; inactive = no such curve, though single readings can be large; an effect the other way counts as inactive or inconclusive.
Columns and labels:
[1] = biological target: Thyrotropin-releasing hormone receptor (Homo sapiens) (UniProt P34981); experiment: qHTS assay to identify small molecule agonists of the thyrotropin-releasing hormone receptor (TRHR) signaling pathway (AID 1346891; calls by dose curve;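 note: HEK293 cells expressing TRHR with calcium dye readout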); settings: TRHR-HEK293 calcium fluorescence, agonist mode; series mostly up to 57.6 µM
Chain of Thyrotropin-releasing hormone receptor (Homo sapiens) (P34981 whole entry, looked up): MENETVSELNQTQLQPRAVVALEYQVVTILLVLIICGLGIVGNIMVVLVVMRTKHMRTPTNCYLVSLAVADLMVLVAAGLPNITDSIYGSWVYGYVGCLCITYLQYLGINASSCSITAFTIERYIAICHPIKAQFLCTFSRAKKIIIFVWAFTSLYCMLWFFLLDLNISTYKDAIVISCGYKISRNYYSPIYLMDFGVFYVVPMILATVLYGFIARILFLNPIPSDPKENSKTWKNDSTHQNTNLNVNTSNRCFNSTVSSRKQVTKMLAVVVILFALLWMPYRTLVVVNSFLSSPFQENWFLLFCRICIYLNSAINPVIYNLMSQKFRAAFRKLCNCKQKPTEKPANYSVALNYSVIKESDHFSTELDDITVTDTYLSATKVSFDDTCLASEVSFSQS
How it was run: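 Agonist-mode calcium mobilisation screen: TRHR-transfected HEK293 cells cultured overnight (18 h), dye-loaded for 2 h at 37 °C, exposed to compounds, and monitored by fluorescence for 3 min.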

[2] = Human pregnane X receptor (PXR) small molecule agonists, qHTS cell viability counter screen (AID 1346977); settings: PXR-Luc HepG2 viability, CellTiter-Fluor, 24 h; series mostly up to 92.4 µM; note: nearly all actives have a fitted effect of over 50% in size; note: potency is the fitted concentration of half-maximal effect
How it was run: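 Measures live-cell protease fluorescence (CellTiter-Fluor) in PXR-Luc HepG2 cells treated 24hr with compounds at 37C. Cells had 5hr to attach before pin transfer of DMSO solutions.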

[3] = Caspase-3/7 induction in HepG2 cells by small molecules, qHTS assay (AID 1346978); settings: HepG2 caspase-3/7 activation, Caspase-Glo luminescence, 17 h; series mostly up to 92.4 µM; note: nearly all actives have a fitted effect of over 15% in size
How it was run: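 Caspase-3/7 induction was measured by Caspase-Glo 3/7 luminescence (30 min, room temperature) after a 17 hr compound exposure of wild-type HepG2 cells seeded at 2,000 per well and pre-incubated 5 hr.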

[4] = Caspase-3/7 induction in CHO-K1 cells by small molecules, qHTS cell viability counter screen (AID 1346979); settings: CellTiter-Fluor fluorescence, 17 h; series mostly up to 92.4 µM; note: nearly all actives have a fitted effect of over 35% in size; note: potency is the fitted concentration of half-maximal effect
How it was run: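 In the same wells as the caspase read, viability of compound-treated wild-type CHO-K1 cells was assessed using CellTiter-Fluor, added after 16hr at 37C and measured by fluorescence following 1hr further incubation.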

[5] = Caspase-3/7 induction in CHO-K1 cells by small molecules, qHTS assay (AID 1346980); settings: CHO-K1 caspase-3/7 induction, Caspase-Glo luminescence, 17 h; series mostly up to 92.4 µM; note: nearly all actives have a fitted effect of over 15% in size
How it was run: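 Luminescent Caspase-Glo 3/7 read (30min, room temperature) quantified apoptosis induction. Cells were wild-type CHO-K1, treated with compound for 17hr at 37 C and 5% CO2.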

[6] = Caspase-3/7 induction in HepG2 cells by small molecules, qHTS cell viability counter screen (AID 1346981); settings: CellTiter-Fluor fluorescence, 17 h; series mostly up to 92.4 µM; note: nearly all actives have a fitted effect of over 30% in size
How it was run: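 Cell viability is measured as a cytotoxicity counter screen alongside the Caspase-Glo 3/7 readout in identical wells. Wild-type HepG2 cells are treated with test compounds for 16 hr at 37 C before CellTiter-Fluor addition and a 1-hr incubation.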

[7] = biological target: Nuclear receptor subfamily 1 group I member 2 (Rattus norvegicus) (UniProt Q9R1A7); experiment: Rat pregnane X receptor (rPXR) activation by small molecules, qHTS assay (AID 1346983); settings: rPXR luciferase reporter cells, One-Glo luminescence, 24 h; max activation: active compounds read high; note: nearly all actives have a fitted effect of over 20% in size; note: potency is the fitted concentration of half-maximal effect
Chain of Nuclear receptor subfamily 1 group I member 2 (Rattus norvegicus) (Q9R1A7 whole entry, looked up): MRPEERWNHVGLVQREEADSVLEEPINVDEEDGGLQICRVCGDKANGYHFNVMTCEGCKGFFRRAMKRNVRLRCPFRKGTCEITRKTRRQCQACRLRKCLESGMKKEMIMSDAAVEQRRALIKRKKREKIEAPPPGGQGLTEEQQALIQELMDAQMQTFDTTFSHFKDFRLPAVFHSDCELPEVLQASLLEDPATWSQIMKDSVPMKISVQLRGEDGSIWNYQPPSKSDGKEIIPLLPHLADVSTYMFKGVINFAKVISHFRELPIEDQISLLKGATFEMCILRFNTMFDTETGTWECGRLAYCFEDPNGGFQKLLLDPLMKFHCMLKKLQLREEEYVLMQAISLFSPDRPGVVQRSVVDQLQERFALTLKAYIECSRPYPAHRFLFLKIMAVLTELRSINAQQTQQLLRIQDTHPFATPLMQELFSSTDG
How it was run: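 Luminescent readout (One-Glo luciferase, 30 min room temperature) followed 24 hr compound treatment at 37 C of rPXR cells plated 2,000 per well and preincubated 5hr; qHTS format with compounds delivered in DMSO.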

[8] = biological target: Nuclear receptor subfamily 1 group I member 2 (Homo sapiens) (UniProt O75469); experiment: CYP3A4 induction through human pregnane X receptor (PXR) by small molecules, qHTS assay (AID 1346984); settings: DPX-2 HepG2 PXR, CYP3A4-luciferin luminescence, 24 h; series mostly up to 46.1 µM; note: nearly all actives have a fitted effect of over 40% in size; note: potency is the fitted concentration of half-maximal effect
Chain of Nuclear receptor subfamily 1 group I member 2 (Homo sapiens) (O75469 whole entry, looked up): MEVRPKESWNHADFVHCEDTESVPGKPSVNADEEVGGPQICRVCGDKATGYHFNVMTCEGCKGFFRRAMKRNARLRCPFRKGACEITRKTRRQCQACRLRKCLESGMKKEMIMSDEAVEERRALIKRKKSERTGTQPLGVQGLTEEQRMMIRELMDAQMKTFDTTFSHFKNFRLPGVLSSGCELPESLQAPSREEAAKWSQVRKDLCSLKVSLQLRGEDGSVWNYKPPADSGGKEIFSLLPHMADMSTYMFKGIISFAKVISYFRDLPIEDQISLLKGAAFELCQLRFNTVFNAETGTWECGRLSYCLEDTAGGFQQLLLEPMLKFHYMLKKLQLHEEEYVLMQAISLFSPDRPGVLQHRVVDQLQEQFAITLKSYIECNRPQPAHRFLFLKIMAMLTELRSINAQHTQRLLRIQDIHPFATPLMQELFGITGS
How it was run: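 Quantitative HTS in DPX-2 cells, i.e. HepG2 transfected with PXR response element and CYP3A4-promoter luciferase. Compounds in DMSO incubated 24hr at 37C; then P450-Glo CYP3A4 substrate, 3uM final, 3hr; One-Glo luminescence.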

[9] = biological target: Nuclear receptor subfamily 1 group I member 2 (Homo sapiens) (UniProt O75469); experiment: Human pregnane X receptor (PXR) activation by small molecules, qHTS assay (AID 1346985); settings: DPX-2 HepG2 CYP3A4-luciferase, 24 h; series mostly up to 38.3 µM; note: nearly all actives have a fitted effect of over 40% in size; note: potency is the fitted concentration of half-maximal effect
How it was run: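 DPX-2 cells (HepG2 co-transfected with a PXR response element and a CYP3A4-promoter luciferase construct) were seeded at 2,000 per well, rested 5 hr at 37C, then exposed to DMSO-dissolved compounds for 24 hr. Activation was read as luciferase luminescence.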

[10] = biological target: Nuclear receptor subfamily 1 group I member 2 (Homo sapiens) (UniProt O75469); experiment: Human pregnane X receptor (PXR) small molecule agonists, qHTS assay (AID 1346982); settings: PXR-Luc HepG2, CYP3A4 luciferase reporter, 24 h; series mostly up to 92.4 µM; note: nearly all actives have a fitted effect of over 35% in size; note: potency is the fitted concentration of half-maximal effect
How it was run: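 Cells: HepG2 stably carrying PXR-Luc. Medium held 5% charcoal-stripped FBS. Compounds in DMSO added after 5 hr plating, incubated 24 hr, then luminescence quantified with ONE-Glo.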

SMILES	Potency [1]	Potency [2]	Potency [3]	Potency [4]	Potency [5]	Potency [6]	Potency [7]	Potency [8]	Potency [9]	Potency [10]	max activation [7]
O=C1c2ccccc2C(=O)C1c1ccc(Br)cc1	inactive	inactive	inactive	inactive	inactive	inactive	11.2 µM (active)	25.1 µM (active)	7.08 µM (active)	–	–
O=C(OCC(O)CO)c1ccccc1Nc1ccnc2cc(Cl)ccc12 (stereo unspecified)	inactive	26.6 µM (active)	inactive	–	inactive	inactive	–	inactive	inactive	11.9 µM (active)	-2.2%
CCCCCCNC(=O)n1cc(F)c(=O)[nH]c1=O	inactive	inactive	inactive	–	inactive	–	–	0.794 µM (active)	–	15 µM (active)	-10.4%
Nc1ncnc2c1ncn2[C@H]1CC[C@@H](CO)O1	inactive	inactive	inactive	inactive	inactive	inactive	–	inactive	inactive	–	1.66%
NC1[C@H]2CN(c3nc4c(cc3F)c(=O)c(C(=O)O)cn4-c3ccc(F)cc3F)C[C@@H]12 (stereo partly specified)	inactive	29.8 µM (active)	inactive	3.76 µM (active)	inactive	–	–	–	–	26.6 µM (active)	–
C=CC(=O)OCC1CC2CC1C1CCC(COC(=O)C=C)C21 (stereo unspecified)	inactive	inactive	inactive	48.6 µM (active)	–	inactive	–	–	–	34.4 µM (active)	–
O=C(O)c1cccc(-c2noc(-c3ccccc3F)n2)c1	inactive	inactive	inactive	inactive	inactive	inactive	–	inactive	inactive	0.006 µM (active)	–
C=C1c2cccc(O)c2C(O)=C2C(=O)[C@]3(O)C(O)=C(C(N)=O)C(=O)[C@@H](N(C)C)[C@@H]3[C@@H](O)[C@H]12	inactive	inactive	inactive	inactive	inactive	inactive	–	inactive	inactive	inactive	-2.64%
CCCC(C(=O)OCCN(CC)CC)(c1ccccc1)c1ccccc1	inactive	26.6 µM (active)	inactive	–	inactive	–	22.4 µM (active)	10 µM (active)	15.8 µM (active)	10.6 µM (active)	–
CN1C(C(=O)Nc2ccccn2)=C(O)c2sccc2S1(=O)=O	inactive	inactive	inactive	–	inactive	inactive	–	inactive	inactive	inactive	-1.49%
C[C@]1(Cn2ccnn2)[C@H](C(=O)O)N2C(=O)C[C@H]2S1(=O)=O	inactive	inactive	inactive	inactive	inactive	inactive	–	inactive	inactive	inactive	-2%
CN(C(=O)CN(CCO)CC(=O)N(C)C(C)(C)Cc1ccccc1)C(C)(C)Cc1ccccc1	inactive	inactive	inactive	–	inactive	inactive	–	–	8.91 µM (active)	2.37 µM (active)	–
CCOC(=O)OC(C)OC(=O)[C@@H]1N2C(=O)[C@@H](NC(=O)[C@H](N)c3ccccc3)[C@H]2SC1(C)C (stereo partly specified)	inactive	inactive	inactive	inactive	inactive	inactive	–	–	–	–	0.482%

Reference: PubChem BioAssay (Tox21)
